# Experimental data taken from PubChem BioAssay AID504381 (The Scripps Research Institute Molecular Screening Center, 2011).
# A number with no mark means an inactive call. How the calls were made is not given here.
# Tested on: Sigma receptor 2
# Assay: radioligand displacement at receptors and transporters – biochemical, PDSP panel, Set 2, late-stage follow-up (AID 504381)
# Details: PDSP radioligand binding panel, at 10 µM, active compounds read high
smiles,measurement,value
CC(=O)c1ccc2c(c1)Nc1ccccc1S2,inhibition,-12.2%
